Screens as filed in PubChem BioAssay.
RE007 growth inh: less growth of the S. pombe RE007 Vpr strain | S. pombe RE007 Vpr strain, BacTiter-Glo ATP luminescence, 24 h | Potency, µM (doses to about 92.2 µM), for inactives: at the top dose activity change, negative = less growth, usual class: inhibitors | 0.21% of 360,000 active | AID 651644; active means well fitted falling curve with a large enough effect; inconclusive means small, poorly fitted or top-dose-only effect; inactive means no such curve, though single readings can be large or run the other way; further: nearly all actives have a fitted effect of over 50% in size
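Fission yeast RE007 carrying one integrated HIV-1 vpr copy, seeded at OD 0.01 in PMG+AL medium with 23 nL pinned compound. Grown 24 h at 30 degrees; viability read by BacTiter-Glo luminescence after 5 min.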
AmpC inh detg: AmpC beta-lactamase inhibition with detergent present; AID 485294; 0.041% of 370,000 active; Potency, µM (doses to about 114 µM), for inactives: top-dose activity change, negative = inhibition, hits mostly inhibitors; AmpC hydrolysis of nitrocefin, absorbance 480 nm, 0.01% Triton;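 further: 0% = no-compound wells and -100% = no-enzyme wells; nearly all actives have a fitted effect of over 25% in size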
Target sequence (P00811 whole entry, looked up): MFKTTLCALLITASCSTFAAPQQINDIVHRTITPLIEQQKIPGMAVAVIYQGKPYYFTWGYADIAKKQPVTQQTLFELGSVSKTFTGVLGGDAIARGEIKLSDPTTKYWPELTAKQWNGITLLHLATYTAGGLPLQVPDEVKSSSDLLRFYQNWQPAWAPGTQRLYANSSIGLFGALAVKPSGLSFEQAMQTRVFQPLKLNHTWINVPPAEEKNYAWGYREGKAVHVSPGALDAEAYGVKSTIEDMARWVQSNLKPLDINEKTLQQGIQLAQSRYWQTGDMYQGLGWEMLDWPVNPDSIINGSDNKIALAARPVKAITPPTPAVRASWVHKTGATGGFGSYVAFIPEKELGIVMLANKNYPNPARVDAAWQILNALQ
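20 mM phosphate pH 7.0 + 0.01% (detergent screen) or 0.0001% Triton X-100; 5.3 nM AmpC reagent; cpd preinc 15 min RT; nitrocefin (800 uM stock) to start; A480 q20 s × 4 min; Activity was normalised to no-enzyme and no-compound control wells.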
AmpC no deterg: inhibitors of E. coli AmpC beta-lactamase without detergent; 0.52% of 330,000 active; AmpC nitrocefin hydrolysis, absorbance 480 nm, 0.0001% Triton; Potency, µM (highest dose often 57.1 µM), inactives show at the top dose activity change, negative = inhibition, hits mostly inhibitors; AID 485341; P00811;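 further: plate controls were no compound for no effect and no enzyme for full effect; nearly all actives have a fitted effect of over 20% in size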
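AmpC (5.3 nM in the dispensed reagent) in 20 mM phosphate pH 7.0 with 0.01% (detergent screen) or 0.0001% Triton X-100 was preincubated with compounds for 15 min at room temperature. Nitrocefin was then added from an 800 uM solution, and hydrolysis was followed at 480 nm.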
Sm TGR inh: inhibitors of Schistosoma mansoni thioredoxin glutathione reductase | Q962Y6 | purified TGR, DTNB reduction, TNB absorbance 405 nm | Potency, µM (titrated, usually from 114 µM), without a hit: top-dose activity change, negative = inhibition, most hits filed as inhibitors | 3% of 360,000 active | AID 485364; further: nearly all actives have a fitted effect of over 60% in size
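TGR 20 nM + NADPH 100 uM (dispensed conc.), cpd preinc 15 min RT; start with NADPH (500 uM addition) then DTNB (15 mM addition). Kinetic TNB absorbance, 405 nm filter. Four-parameter Hill fit across titration.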
AMA1 RON2 block: AMA1-RON2 (P. falciparum) interaction inhibition; AlphaScreen AMA1-biotinylated RON2 peptide binding; Potency, µM (series often up to 58.2 µM), without a hit: at the highest dose activity change, negative = inhibition, most hits filed as inhibitors; 0.2% of 360,000 active; AID 720542;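 further: 0% = vehicle wells and -100% = peptide control; nearly all actives have a fitted effect of over 45% in size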
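AMA1 (3D7) with his tag at 25 nM final met compounds first, then biotinylated RON2 peptide at 25 nM; detection used donor plus acceptor beads, 10 µg/mL apiece, read by AlphaScreen after 30 min at room temperature.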
* = called active by the depositor; ? = inconclusive; nt = no result given; [ ] = dose if it differs, or a comment. The list is not random: actives were taken first. Their share in the collection is about 3.2%. Unless noted, the call rests on the fitted dose curve; in most records, active means well fitted curve in the direction sought with a large enough effect; inconclusive means small, poorly fitted or top-dose-only effect, or another doubt; inactive means no such curve, though single readings can be large; an effect the other way counts as inactive or inconclusive. Unless noted, on the % scale 0 is the no-effect control and ±100 the full control effect; potency means the concentration at half of the fitted maximal effect.

SMILES | RE007 growth inh | AmpC inh detg | AmpC no deterg | Sm TGR inh | AMA1 RON2 block
O=C(CCl)N(C/C=C/c1ccccc1)c1ccc2c(c1)OCCO2 | 34% | 2% | -9% | 7.1µM* | 6%
Cc1ccccc1NC(=O)CSc1nc(=O)n(CCN2CCOCC2)c2c1CCC2 | nt | 3% | nt | 53% | nt
Cc1ccc(C)c(NC(=O)c2cc(=O)c3cc(C)cc(C)c3o2)c1 | nt | 15% | nt | ? | nt
COCCn1c(C)cc(O)c(C(c2ccccc2)N2CCN(CCO)CC2)c1=O (centres undefined) | nt | 2% | nt | 3.5µM* | nt
CCOc1ccccc1NC(=O)C(C)n1nnc2sc3c(c2c1=O)CCCC3 (centres undefined) | nt | 18% | nt | 4% | nt
CC(C)N(CC#CC(O)(c1ccccc1)c1ccccc1)CCO | -8% | 0% | 0% | -31% | 6%
CCOC(=O)C1CCCN(C2CC(=O)N(c3ccc(C(C)C)cc3)C2=O)C1 (centres undefined) | 35µM* | 5% | 117% | ? | 4%
Oc1c(Br)cc(Br)cc1C=Nc1cccnc1 | nt | ? | 19% | ? | 58%
COc1ccccc1C(=O)Nc1ccc2nc(N3CCC(C)CC3)cc(C)c2c1 | nt | 12% | nt | 4% | nt
Cc1nc(-c2ccc(S(=O)(=O)N3CCN(c4cccc(C(F)(F)F)c4)CC3)cc2)co1 | nt | -5% | nt | -1% | nt
CCn1c(=O)sc2cc(NS(=O)(=O)c3ccc(C)cc3)ccc21 | nt | 1% | nt | -8% | nt
O=C(/C=C/c1ccco1)N/C(=C\c1ccco1)C(=O)NCCc1nc2ccccc2[nH]1 | -5% | 4% | -21% | 16µM* | 31%
O=[N+]([O-])c1ccc(N/N=C/c2cccc(O)c2)cc1 | 10% | -2% | -46% | -24% | -8%
COc1cccc(CN2CCN(Cc3ccc(OC)c(OC)c3)CC2CCO)c1 (centres undefined) | -9% | 2% | 18% | -17% | 4%
CCN1CCN(CCCNC(=O)c2ccc3c(c2)NC(=O)c2ccccc2S3)CC1 | -1% | 1% | 4µM* | -31% | 8%
Cc1ccc(C(=O)n2nc(C)c(S(=O)(=O)N3CCOCC3)c2C)cc1 | nt | 17% | nt | -12% | nt
Nc1cc2nc3ccccc3oc-2cc1=O | 63µM* | -3% | -43% | 16µM* | -3%
Oc1ccccc1C=NNC(=S)NC1CC2C=CC1C2 (centres undefined) | -27% | nt | nt | nt | 86%
Cc1ccc(N(CC(=O)NCCSCc2ccco2)S(=O)(=O)c2ccc(F)cc2)cc1 | -10% | 9% | -4% | 0% | -5%
CC(=O)Nc1ccc(NC(=O)C2CCN(c3c(NC(C)=O)c(C)nn3-c3ccccc3)CC2)cc1 | nt | 12% | nt | 4% | nt
C=CCN1C=C/C(=C\C=C(C#N)C#N)c2ccccc21 | -17% | -15% | -14% | -10% | 14µM*
COc1cc(C2CC(=O)Nc3c2c(=O)n(C)c2ncnn32)cc(OC)c1OC (centres undefined) | nt | 4% | nt | 7% | nt
Cc1cccc(NS(=O)(=O)c2ccc(-c3ccc(=O)[nH]n3)o2)c1 | 19% | 4% | -11% | 40µM* | -11%
CCOC(=O)CSc1nc2ccc(NC(=O)c3ccc(C)cc3)cc2s1 | nt | 10% | nt | 4% | nt
Cc1ccccc1C(=O)OC1OC(=O)C(Cl)=C1N1CCOCC1 (centres undefined) | -10% | 4µM* | 2.8µM* | -11% | 0%
SMILES | RE007 growth inh | AmpC inh detg | AmpC no deterg | Sm TGR inh | AMA1 RON2 block
CCOC(=O)CN1CC23C=CC(O2)C(C(=O)Nc2ccc(OCC)cc2)C3C1=O (centres undefined) | 2% | ? | 7.9µM* | 9% | -2%
Cc1ccc(NC(=O)COC(=O)COc2cccc3c2OC(C)(C)C3)cc1C | -4% | -1% | 28% | 4% | 1%
Oc1ccccc1C1=Nc2nc3ccccc3n2C(c2ccccc2)C1 (centres undefined) | ? | 0% | -24% | 10µM* | -4%
Cc1ccc(Cn2cnc3nc4c(cc3c2=O)CC(C)CC4)cc1 (centres undefined) | nt | 0% | nt | 4% | nt
Cc1occc1C(=O)NCCCCc1ccccc1 | ? | -2% | -25% | 20µM* | 11%
CNC(=O)c1c(NC(=O)c2ccco2)sc2c1CCC2 | -16% | 0% | 43% | 32µM* | 0%
COc1ccc(C)cc1NC(=O)Nc1cccc(OCc2cc(=O)n3ccc(C)cc3n2)c1 | nt | 16% | nt | 17% | nt
C=CCNC(=S)Nc1c(C(=O)OC)[nH]c2cc(OC)ccc12 | 20% | -12% | -19% | 1.8µM* | 103%
